The source of these data is PubChem BioAssay (EPA / NIEHS).

The structures appear in SMILES notation. Calls of active or inactive are those of the source. Rule for the calls: active = hit-call score of the fitted dose curve at least 0.9, where 1 is the maximum; inactive = score below 0.9.

The nature of the experiment: CCTE_Shafer_MEA_acute_per_network_burst_spike_number_mean: CCTE's Neural Acute Assay for Average Number of Spikes in a Network Burst, Shafer Lab (AID 2284019). On the procedure: CCTE_Shafer_MEA_acute assay is conducted using Axion Biosystems 48 well microelectrode array (MEA) plates and Maestro recording system. Each well of the MEA plate contains a grid of 16 microelectrodes embedded in the culture surface. Electrically active cells, such as neurons, can be cultured over the electrodes, and electrical activity in these cells can be recorded extracellularly. The spontaneous firing of neurons is captured from each electrode on a microsecond timescale providing both temporally and spatially precise data. […] The CCTE_Shafer_MEA_acute assay uses primary cultures of rat cortical neurons. As these cultures mature over time, neural networks develop functional activity and form cohesive networks in which electrical activity can be highly coordinated. Baseline 40-minute recordings are made on days post-plating 13 or 15, followed by a secondary 40-minute recording after chemical exposure.CCTE_Shafer_MEA_acute_per_network_burst_spike_number_mean is a component of the CCTE_Shafer_MEA_acute assay. It measures the average number of spikes (action potential firings) in a network burst (temporally-clustered group of spikes across multiple electrodes) as the total number of spikes in a network burst divided by the number of network bursts during a recording in a microelectrode array (MEA) using Axion Biosystems Maestro 768 channel amplifier with the AxIS adaptive spike detector. The recordings before and after chemical treatment are used to calculate a percent change in the mean number of spikes in a network burst in each well.Data from the assay component CCTE_Shafer_MEA_acute_per_network_burst_spike_number_mean was analyzed into 1 assay endpoint. This assay endpoint, CCTE_Shafer_MEA_acute_per_network_burst_spike_number_mean, was analyzed in the negative analysis fitting direction relative to DMSO as the negative control and baseline of activity. Using a type of functional reporter, gain or loss-of-signal activity can be used to understand electrical activity.
Spontaneous activity in the cortical cultures was recorded using an Axion Biosystems Maestro 768 channel amplifier and Axion Integrated Studios (AxIS) v1.8 (or later) software. The amplifier recorded from all channels simultaneously (gain = 1200 x; sampling rate = 12.5 kHz/channel): raw signals were filtered with a Butterworth band-pass filter (300-5000 Hz), which filters out slower local field potentials leaving only fast potentials, i.e., "spikes", arising from extracellular currents associated with action potentials (Pine 2006; Wheeler and Nam 2011). On-line spike detection of filtered signals was conducted with the AxIS adaptive spike detector, using a threshold of 8x the root mean squared (rms) noise on each channel. Any electrodes with rms noise levels greater than 5 uV were grounded (e.g., no data were recorded). Once grounded, an electrode was grounded for the duration of the experiment. All recordings were conducted at 37 C. Wells were deemed usable if on the day of the exposure >/= 10 electrodes were active (defined as >/= 5 spikes/min). On DIV 13 or 15, a minimum of three wells from one cortical culture preparation were treated with each compound (0.03-40 uM). Prior to recording baseline activity, each mwMEA plate was placed in the Maestro at 37 C and allowed to sit for 20 min while firing rates stabilized. Baseline activity (40 min) was recorded before the addition of each compound. An additional 40 min of spontaneous activity was recorded in the presence of each compound. Changes in network parameters relative to baseline were assessed following compound treatment.
Consider `CCCCC(CC)COC(=O)CCCCCCCCC(=O)OCC(CC)CCCC` (stereo not drawn), for which the call was inactive.

Take `CC(C)=CCCC(C)=CC=O`: the compound was called inactive. Same read-out and setting: the entry for `CCC(C)(C)C(=O)O[C@H]1C[C@@H](C)C=C2C=C[C@H](C)[C@H](CC[C@@H]3C[C@@H](O)CC(=O)O3)[C@H]21` is “inactive”; for `O=C(O)CCN(C1(C(=O)NO)CCCC1)S(=O)(=O)c1ccc(Oc2ccc(F)cc2)cc1` it is “inactive”. For the compound `Cn1cnc([N+](=O)[O-])c1Sc1ncnc2nc[nH]c12`, the compound was called inactive.

`CC[C@H]1OC(=O)[C@H](C)[C@@H](O[C@H]2C[C@@](C)(OC)[C@@H](O)[C@H](C)O2)[C@H](C)[C@@H](O[C@@H]2O[C@H](C)C[C@H](N(C)C)[C@H]2O)[C@](C)(O)C[C@@H](C)C(=O)[C@H](C)[C@@H](O)[C@]1(C)O`: the outcome was inactive. The same measure, in the same setting: the entry for `Cc1[nH]cnc1C[C@H]1CCc2c(C)c3ccccc3n2C1=O` is “inactive”; for `On1ccccc1=S` it is “inactive”; for `O=P(OC(CCl)CCl)(OC(CCl)CCl)OC(CCl)CCl` it is “inactive”. On the same count and under the same terms, the value for `Cn1c(=O)c2c(ncn2C)n(C)c1=O` was “inactive”; that for `O=C(O)c1cc(N=Nc2ccc(S(=O)(=O)Nc3ccccn3)cc2)ccc1O` was “inactive”. On the same count and under the same terms, the value for `CCCN(C1CCN(C(=O)C2CCNCC2)CC1)[C@@H]1CCc2ccc(OC)cc2C1` was “inactive”.

The term AC50 denotes the midpoint of the concentration-response curve, whichever way the signal moves. In the case of `COc1cccc(-c2ccc(/C=C\CN3CCCCCC3)cc2Cl)c1`, the concentration at half-maximal activity (AC50) was 3.94 µM (active).

As for `CCOC(=O)c1ccc(C2CCC(NC[C@H](O)COc3ccc(O)c(NS(C)(=O)=O)c3)CC2)cc1` (stereo partly drawn), the compound was classed as inactive.

Turning to `CCCCCCc1ccc(O)cc1O`, the AC50 is 6.93 µM (active). As to `COc1ccc2sc(C(=O)Nc3nnn[nH]3)c(OC(C)C)c2c1`, the call was inactive. Turning to `CC[C@H]1CC[C@H](NCc2cc3c(cc2OC)[C@H]2C[C@H]2C(=O)N3C)[C@H](c2ccccc2)N1`, the result was inactive.

`CCCCCCCCCCCCc1ccccc1`: the result was inactive.
